# Assay results published in the supplement of paper PMC9950053.
# Structures can show the parent of a compound that is named as a salt.
# System: Danio rerio larvae (5 dpf)
# Test: combined upward orientation toward moving lines (periods 7-14) minus DMSO control (percentage points); higher = more orientation with moving lines than DMSO larvae
# Settings: 10 µM; exposure time: 3 h pre-incubation + 3 h imaging
# Description: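 Wild-type 5 dpf zebrafish larvae (n=48 per drug, 96-well plates, 28.5 °C) were exposed to Tocris FDA-approved library compounds at 10 µM (0.1% DMSO) for 3 h before and 3 h during imaging. Images were taken every 6 s during visual (moving coloured lines) and acoustic stimuli, and larvae were tracked with the DeepLabCut-based Z-LaP Tracker. Each behavioural measure is the treated-group mean minus the DMSO vehicle control mean (n=844), in percentage points. This mapping covers compounds with 4-character plate codes.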
row,Compound,combined upward orientation toward moving lines
1,Cc1cc(C2CCCCC2)n(O)c(=O)c1 [Ciclopirox],-27.9
2,CC1CNc2c(cccc2S(=O)(=O)N[C@@H](CCCNC(=N)N)C(=O)N2CC[C@@H](C)C[C@@H]2C(=O)O)C1 (stereo not given in full) [Argatroban],0.479
3,Cc1cccc(CN2CCN(C(c3ccccc3)c3ccc(Cl)cc3)CC2)c1 (stereo not given) [Meclizine dihydrochloride],-2.56
4,CCCCC1=NC2(CCCC2)C(=O)N1Cc1ccc(-c2ccccc2-c2nnn[nH]2)cc1 [Irbesartan],-8.87
5,CCOC(=O)[C@H](CCc1ccccc1)N[C@H]1CCc2ccccc2N(CC(=O)O)C1=O [Benazepril hydrochloride],-4.13
6,CC(=O)S[C@@H]1CC2=CC(=O)CC[C@]2(C)[C@H]2CC[C@@]3(C)[C@@H](CC[C@@]34CCC(=O)O4)[C@H]12 [Spironolactone],-2.59
7,COc1cc(Nc2c(C#N)cnc3cc(OCCCN4CCN(C)CC4)c(OC)cc23)c(Cl)cc1Cl [Bosutinib],-2.87
8,C[C@H](Cc1cc2c(c(C(N)=O)c1)N(CCCO)CC2)NCCOc1ccccc1OCC(F)(F)F [Silodosin],-4.66
9,CC(C)N(CCCCOCC(=O)NS(C)(=O)=O)c1cnc(-c2ccccc2)c(-c2ccccc2)n1 [Selexipag],-4.38
10,CC1=Nc2ccc(Cl)cc2S(=O)(=O)N1 [Diazoxide],-1.53
11,O=C(O)CCCc1ccccc1 [Sodium 4-Phenylbutyrate],-3.45
12,Cc1ccc(NC(=O)c2ccc(CN3CCN(C)CC3)cc2)cc1Nc1nccc(-c2cccnc2)n1 [Imatinib mesylate],-1.28
13,CN(C)CC/C=C1/c2ccccc2COc2ccc(CC(=O)O)cc21 [Olopatadine hydrochloride],-3.54
14,C[C@]12CC[C@@H]3c4ccc(O)cc4C[C@@H](CCCCCCCCC[S+]([O-])CCCC(F)(F)C(F)(F)F)[C@H]3[C@@H]1CC[C@@H]2O (stereo not given in full),0.781
15,C=C1[C@H](CO)[C@@H](O)C[C@@H]1n1cnc2c(=O)[nH]c(N)nc21 [Entecavir],-3.62
16,CCCCc1nc(Cl)c(CO)n1Cc1ccc(-c2ccccc2-c2nnn[nH]2)cc1 [Losartan potassium],-9.02
17,CC(C)c1nc(CN(C)C(=O)N[C@H](C(=O)N[C@@H](Cc2ccccc2)C[C@H](O)[C@H](Cc2ccccc2)NC(=O)OCc2cncs2)C(C)C)cs1 [Ritonavir],-4.18
18,C#C[C@]1(O)CC[C@H]2[C@@H]3CCC4=CC(=O)CC[C@@H]4[C@H]3CC[C@@]21CC [Levonorgestrel],5.76
19,COC(=O)C1=C(C)NC(C)=C(C(=O)OC(C)C)C1c1cccc2nonc12 (stereo not given) [Isradipine],-3.59
20,CCOC(=O)c1ncn2c1CN(C)C(=O)c1cc(F)ccc1-2 [Flumazenil],2.99

row,Compound,combined upward orientation toward moving lines
1,CC(=O)O[C@]1(C(C)=O)CC[C@H]2[C@@H]3C=C(C)C4=CC(=O)CC[C@]4(C)[C@H]3CC[C@@]21C [Megestrol Acetate],-1.8
2,NS(=O)(=O)c1cc(C(=O)O)c(NCc2ccco2)cc1Cl [Furosemide],-2.41
3,Nc1cccc2c1CN(C1CCC(=O)NC1=O)C2=O (stereo not given) [Lenalidomide],2.56
4,Cc1ccc(-c2cc(C(F)(F)F)nn2-c2ccc(S(N)(=O)=O)cc2)cc1 [Celecoxib],-15.8
5,Brc1c(NC2=NCCN2)ccc2nccnc12,-1.14
6,CCCN(CCC)S(=O)(=O)c1ccc(C(=O)O)cc1 [Probenecid],-6.67
7,CCOc1nc2cccc(C(=O)O)c2n1Cc1ccc(-c2ccccc2-c2nnn[nH]2)cc1 [Candesartan],2.56
8,CC(C)n1c(/C=C/C(O)CC(O)CC(=O)O)c(-c2ccc(F)cc2)c2ccccc21 (stereo not given) [Fluvastatin sodium],1.58
9,Nc1ccn([C@@H]2O[C@H](CO)[C@@H](O)C2(F)F)c(=O)n1 [Gemcitabine hydrochloride],5.82
10,N[C@@H]1[C@H]2CN(c3nc4c(cc3F)c(=O)c(C(=O)O)cn4-c3ccc(F)cc3F)C[C@@H]12 [Trovafloxacin mesylate],-3.7
11,CS(=O)(=O)CCNCc1ccc(-c2ccc3ncnc(Nc4ccc(OCc5cccc(F)c5)c(Cl)c4)c3c2)o1 [Lapatinib],1.75
12,Cc1c(-c2ccc(O)cc2)n(Cc2ccc(OCCN3CCCCCC3)cc2)c2ccc(O)cc12 [Bazedoxifene acetate],1.97
13,CC(C)Nc1cccnc1N1CCN(C(=O)c2cc3cc(NS(C)(=O)=O)ccc3[nH]2)CC1 [Delavirdine mesylate],-7.64
14,Nc1nc2c(ncn2COCCO)c(=O)[nH]1 [Acyclovir],0.15
15,COc1cc2nc(N3CCN(C(=O)C4COc5ccccc5O4)CC3)nc(N)c2cc1OC (stereo not given) [Doxazosin mesylate],-11.6
16,CC(C)(C#N)c1cc(Cn2cncn2)cc(C(C)(C)C#N)c1 [Anastrozole],-0.152
17,CCOc1nc2cccc(C(=O)O)c2n1Cc1ccc(-c2ccccc2-c2noc(=O)[nH]2)cc1 [Azilsartan],1.61
18,CC/C(=C(\c1ccccc1)c1ccc(OCCN(C)C)cc1)c1ccccc1 [Tamoxifen citrate],-3.88
19,CN(C)CCC[C@@]1(c2ccc(F)cc2)OCc2cc(C#N)ccc21 [Escitalopram oxalate],-1.11
20,CCCCCCCCc1ccc(CCC(N)(CO)CO)cc1,-8.46
